Bioassay records deposited in PubChem by National Center for Advancing Translational Sciences (NCATS).
The list is not random: actives were taken first. Their share in the collection is about 4.7%.
TRHR PAM: qHTS for Small Molecule Agonists and Allosteric Enhancers of Human TRH Receptor: Primary Screen for Enhancers; AID 493056, 2011; 360,000 tested, 0.66% active; Thyrotropin-releasing hormone receptor (Homo sapiens), P34981; enhancement, % at 2 µM; TRHR cells, fluo-8 calcium fluorescence, EC20 TRH enhancement; in the data active = enhancement above about 30%
Target sequence (P34981 whole entry, looked up): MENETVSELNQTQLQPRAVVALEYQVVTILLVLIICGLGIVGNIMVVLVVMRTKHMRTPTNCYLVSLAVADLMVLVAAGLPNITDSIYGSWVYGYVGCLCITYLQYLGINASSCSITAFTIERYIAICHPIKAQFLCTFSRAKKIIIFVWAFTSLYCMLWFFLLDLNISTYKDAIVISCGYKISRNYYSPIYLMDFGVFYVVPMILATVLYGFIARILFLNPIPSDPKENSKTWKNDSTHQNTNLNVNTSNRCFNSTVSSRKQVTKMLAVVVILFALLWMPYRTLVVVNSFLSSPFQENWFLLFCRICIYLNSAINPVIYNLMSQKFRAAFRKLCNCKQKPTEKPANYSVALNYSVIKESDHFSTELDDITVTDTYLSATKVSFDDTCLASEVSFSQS
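TRHR-expressing cells loaded with fluo-8 calcium dye were read kinetically (ex 480/em 530) during compound addition, then stimulated with an EC20 of TRH (10 nM final). Enhancement of the Gq-mediated intracellular calcium response was scored.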
TRHR ag: qHTS for Small Molecule Agonists and Allosteric Enhancers of Human TRH Receptor: Primary Screen for Agonists; TRHR cells, calcium flux fluo-8, FDSS agonist mode; 360,000 tested, 0.18% active; AID 493084, 2011; activation, % at 2 µM
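Fluo-8-loaded TRHR cells; 10 s baseline, compound added, kinetic Ca2+ fluorescence read 1/s, agonist mode.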
D1 antagonist: Antagonist of Human D 1 Dopamine Receptor: qHTS; HEK293 TREx D1 cells, calcium flux, dopamine EC80; hits give low values; 360,000 tested, 3.2% active; D(1A) dopamine receptor (Homo sapiens), P21728; activity change, negative = inhibition, % at 10 µM; in the data active = activity change below about -30%
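Tetracycline-induced HEK293 Trex D1 cells, force-coupled to calcium, dye-loaded; compounds added and read 180 s, then EC80 dopamine added and calcium flux tracked kinetically another 180 s.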
D1 potentiator: Potentiators of Human D1 Dopamine Receptor: qHTS; AID 504651, 2011; 360,000 tested, 0.036% active; D(1A) dopamine receptor (Homo sapiens), P21728; potentiation, % at 10 µM; HEK293 TREx D1 cells, calcium flux, dopamine EC20 potentiation; in the data active = potentiation above about 30%
D1 ag: Allosteric Agonists of the Human D1 Dopamine Receptor: qHTS | 360,000 tested, 1% active | HEK293 T-REx D1 cells, calcium flux, agonist mode | D(1A) dopamine receptor (Homo sapiens), P21728 | activation, % at 2 µM
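Agonism was scored from calcium flux recorded over 180 s (1 read/s) after pintool compound addition, following a 10-cycle baseline. Cells were inducible force-coupled HEK293 TREx D1, plated overnight at 30 C and loaded with no-wash calcium dye.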
Large screens that a line does not name were inactive. Cut-off read from the data, not from the text of the source, unless noted: active = activation above about 30%; inactive = the rest.

CCCc1ccc(OC(C)c2nc(-c3ccc(-n4cccc4)cc3)no2)cc1 (configuration not stated)	TRHR PAM 36
Cc1cccc(-c2nc3scc(CCNS(=O)(=O)c4c(C)noc4C)n3n2)c1	none (no result: D1 antagonist)
Cc1ccc(C(=O)NCCCNc2ccccc2[N+](=O)[O-])cc1	D1 antagonist -44
COc1ccccc1S(=O)(=O)Cc1ccc(C(=O)NCC2CCCO2)o1 (configuration not stated)	D1 antagonist -36
O=C(CN1C(=O)C2C3CCC(C3)C2C1=O)OCC(=O)c1ccc(Br)cc1 (configuration not stated)	none
Cc1nn(-c2ccccc2)c(C)c1NC(=O)COC(=O)C1CC(=O)N(CCc2ccccc2)C1 (configuration not stated)	none
CCN(CC)C(=O)CSc1nnc2[nH]c(=O)cc(C)n12	none (no result: D1 antagonist)
N#Cc1sc(NCc2ccccn2)nc1Cl	none
COC(=O)c1ccc(OC(=O)CS(=O)c2ccccc2[N+](=O)[O-])cc1 (configuration not stated)	none
CCc1ccc(CN2CCc3nc(Nc4ccc5c(c4)OCCO5)ncc3C2)cc1	D1 antagonist -66
CC(CNC(=O)Cn1c(-c2cccs2)cc2cc(Cl)ccc21)c1ccccc1 (configuration not stated)	none
COc1ccc(CCNC(=O)c2ccc3c(c2)NC(=O)CS3)cc1OC	D1 antagonist -32.7
CC1CCc2nn(CC(=O)Nc3cccc(C(F)(F)F)c3)c(=O)cc2C1 (configuration not stated)	none
NC(=O)c1nn(Cc2ccccc2)c(=O)c2ccccc12	none
Cc1cccc(N2CCN(C(=O)CN3C(=O)COc4ccc(S(=O)(=O)N5CCCCCC5)cc43)CC2)c1C	none
COc1ccc(CC2(CO)CCN(Cc3cnn(-c4ccc(F)cc4)c3)CC2)cc1	D1 ag 47
COc1ccc(OCCNc2cc(N3CCCCC3)ccc2[N+](=O)[O-])cc1	none
Cc1ccccc1Cn1nnc2c(=O)[nH]c(C3CCN(C(=O)c4ccccc4)CC3)nc21	none
CCCCN(C(=O)C1CCCO1)c1c(N)n(CC(C)C)c(=O)[nH]c1=O (configuration not stated)	none
CCOCCCNC(=O)C1CCCN(c2ncnc3onc(C)c23)C1 (configuration not stated)	none
CCOC(=O)c1cc(-c2ccc(OC)c(S(=O)(=O)NC3CCCCC3)c2)on1	none
COc1ccc(NC(=O)c2sc3nc[nH]c(=O)c3c2C)cc1OC	none
CCN=C1S/C(=C\c2ccc(N3CCOCC3)cc2C)C(=O)N1CC	none
CCOC(=O)c1cnc2cc(C(F)(F)F)ccc2c1N1CCN(c2ccc(F)cc2)CC1	none
CCCCc1nc2ccccc2c(N)c1CCC (tested in a mixture with another compound)	D1 antagonist -47, D1 ag 50
CCCN(CCC)S(=O)(=O)c1ccc(NC(=O)c2cc(C(=O)OC)cc([N+](=O)[O-])c2)cc1	D1 antagonist -37.9
COc1cc([N+](=O)[O-])cc(/C=C2/SC(=S)N(Cc3ccccc3)C2=O)c1O	D1 ag 110.3
COCCNC(=O)CCc1c(C)n(C)c2cc(-c3cc(OC)c(OC)c(OC)c3)nn2c1=O	none
O=[N+]([O-])c1ccccc1-c1ccc(CN2CCN(c3ccccc3)CC2)o1	D1 antagonist -32.6
Cc1ccc2[nH]c3c(N4CCN(Cc5ccccc5)CC4)ncnc3c2c1	D1 antagonist -37
COc1ccc(NC(=O)Nc2ccc(F)c(Cl)c2)cc1	D1 antagonist -49
CCOC(=O)c1c(CSC(=N)N)n(-c2ccc(Br)cc2)c2cc(Br)c(OC(C)=O)cc12	D1 ag 40.4
Cc1cc(N2CCN(c3ccc(C(F)(F)F)cc3[N+](=O)[O-])CC2)c2ccccc2n1	TRHR PAM 35
CCC1CN(C(=O)Nc2cccc(OC)c2)c2ccccc2O1 (configuration not stated)	none
CCOc1ccc(/C=C2\SC(=S)N(CCC(=O)N(CCO)c3ccccc3)C2=O)cc1	D1 antagonist -30.8
O=C(Nc1nc2ccc(F)cc2s1)c1nc(S(=O)(=O)Cc2ccccc2F)ncc1Cl	D1 antagonist -34.1
S=C(NCCCN1CCOCC1)N1CCN(c2nc(-c3ccc(Cl)cc3)cs2)CC1	D1 antagonist -54.9
O=C(CSc1nnc(-c2ccncc2)o1)NC1C2CC3CC(C2)CC1C3 (configuration not stated)	TRHR PAM 31
Clc1ccccc1OCCN1CCC(Cc2ccccc2)CC1	D1 antagonist -42
COc1ccc(CNCCC(c2ccc(OC(C)C)cc2)c2ccccc2OC)cc1 (configuration not stated)	D1 ag 35
CC(=O)c1ccc(Nc2c3c(c(C#N)c4nc5ccccc5n24)CCC3)cc1	none
